Results on 45 compounds are retold here after PubChem BioAssay (EPA / NIEHS).

The target in test [1] is Nucleoli Translocation, AR (gene 367) (UniProt P10275). Description: UPITT_HCI_U2OS_AR_TIF2_Nucleoli_Agonist: University of Pittsburgh U2OS Androgen Receptor-Transcriptional Intermediary Factor 2 (AR-TIF2) Agonism High Content Imaging Assay for Nucleoli Translocation (AID 2283998; active means hit-call score of the fitted dose curve at least 0.9, where 1 is the maximum). The essentials: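 U2OS cells expressing RFP-tagged human AR and GFP-tagged TIF2; red fluorescence in nucleoli quantified by high-content imaging. Primary screen at 20 uM final (0.2% DMSO); concentration-response 0.195–50 uM (0.5% DMSO), fitted upward versus DMSO.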

The target of test [2] is Ratio of Nucleoli Translocation and Cytoplasm, AR (gene 367) (UniProt P10275). Description: UPITT_HCI_U2OS_AR_TIF2_Nucleoli_Cytoplasm_Ratio_Antagonist: University of Pittsburgh U2OS Androgen Receptor-Transcriptional Intermediary Factor 2 (AR-TIF2) Antagonism High Content Imaging Assay for Ratio of Nucleoli Translocation and Cytoplasm (AID 2283999; active means hit-call score of the fitted dose curve at least 0.9, where 1 is the maximum;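 further: antagonists lower the DHT-driven ratio of nucleolar to cytoplasmic red signal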). In short, it runs like this: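 U2OS cells expressing RFP-tagged human AR and GFP-tagged TIF2; compounds tested at 20 uM final (0.2% DMSO) in primary screen, 0.195–50 uM (0.5% DMSO) for concentration response. Readout: nucleolar-to-cytoplasmic red fluorescence ratio by high-content imaging, fitted relative to DHT.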

For test [3] the target is unchanged. Description: UPITT_HCI_U2OS_AR_TIF2_Nucleoli_Cytoplasm_Ratio_Agonist: University of Pittsburgh U2OS Androgen Receptor-Transcriptional Intermediary Factor 2 (AR-TIF2) Agonism High Content Imaging Assay for Ratio of Nucleoli Translocation and Cytoplasm (AID 2284000; active means hit-call score of the fitted dose curve at least 0.9, where 1 is the maximum;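 further: hits raise the red nucleolar to cytoplasm ratio above vehicle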). In short, it runs like this:
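Read-out first: nucleolar-to-cytoplasm ratio of red (AR-RFP) signal, quantified by high-content imaging in U2OS cells co-expressing TIF2-GFP. Activity is scored as signal increase over DMSO. Single-point screening used 20 uM final (0.2% DMSO).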

Test [4] is described as follows: CCTE_Simmons_MITO_inhib_resp_rate: CCTE's HepG2 Seahorse XF Respirometric Screening Assay at Inhibited Respiratory State [full ETC block], Simmons Lab (AID 2284006). The conditions noted are these: actives raise or lower the signal. The essentials: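 HepG2 cells on Seahorse XF96; oxygen consumption measured after test compound, then FCCP, then rotenone/antimycin A injections over 72 min. Test chemicals at 7 concentrations, 125 nM–100 uM final. OCR fitted bidirectionally versus DMSO.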

Test [5] can be described thus: CCTE_Simmons_MITO_viability: CellTiter-Glo Viability Assessment for CCTE's HepG2 Seahorse XF Respirometric Screening Assay [post-hoc], Simmons Lab (AID 2284007; active means hit-call score of the fitted dose curve at least 0.9, where 1 is the maximum). In short, it runs like this: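 HepG2 cells from the Seahorse XF respirometry run were exposed 90 min to a 7-point series, 125 nM–100 uM final, DMSO vehicle; ATP content then read by luciferase luminescence. Three biological replicates, technical singles; loss of signal fitted versus DMSO.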

Test [6] is described as follows: CCTE_Shafer_MEA_acute_spike_number: CCTE's Neural Acute Assay for Total Number of Spikes, Shafer Lab (AID 2284008). The essentials:
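Rat primary cortical neurons on 48-well MEA plates, DIV 13 or 15, at 37 C. 40 min baseline then 40 min with compound (0.03-40 uM); spikes detected at 8x rms noise, expressed as percent change from baseline.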

Test [7] is described as follows: CCTE_Shafer_MEA_acute_firing_rate_mean: CCTE's Neural Acute Assay for Mean Firing Rate, Shafer Lab (AID 2284009).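 Further: analyzed for loss of signal so actives lower firing rate relative to DMSO.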 The essentials: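 Percent change in well-mean firing rate was derived from extracellular spikes detected at 8x rms noise (300-5000 Hz band-pass) before and after a 40-min compound exposure. Cultures were primary rat cortical neurons, tested at 0.03-40 uM.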

Test [8] is described as follows: CCTE_Harrill_HTTr_Viability_MCF7: CCTE's 6-hour Cell Viability Assessment for the High-Throughput Transcriptomics (HTTr) Platform, in MCF-7 cells cultured in DMEM + 10% fetal bovine serum, Harrill Lab (AID 2284010). The essentials: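 Membrane integrity was scored by high-content imaging of propidium iodide dye exclusion after a 6 h exposure across an eight-point dilution series. Data were fitted bidirectionally relative to DMSO as negative control and baseline.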

The nature of test [9]: CCTE_Harrill_HTTr_Apoptosis_MCF7: CCTE's 6-hour Apoptosis Assessment for the High-Throughput Transcriptomics (HTTr) Platform, in MCF-7 cells cultured in DMEM + 10% fetal bovine serum, Harrill Lab (AID 2284011). The essentials: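 MCF-7 cells in DMEM + 10% FBS exposed 6 h to chemicals over an eight-point dilution series. Caspase-3/7 activation imaged by high-content CellEvent Green staining; fitted bidirectionally versus DMSO.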

Test [10] can be described thus: CCTE_Shafer_MEA_acute_burst_number: CCTE's Neural Acute Assay for Single-Electrode Bursts, Shafer Lab (AID 2284013). The essentials: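 Spontaneous network activity of primary rat cortical neurons was recorded extracellularly on microelectrode arrays at 37 C, with 40-min periods before and during exposure to 0.03-40 uM compound on DIV 13 or 15.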
The nature of test [11]: CCTE_Harrill_HTTr_CellCount_MCF7: CCTE's Cell Proliferation Assessment for the High-Throughput Transcriptomics (HTTr) Platform, Harrill Lab (AID 2284012; active means hit-call score of the fitted dose curve at least 0.9, where 1 is the maximum;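 further: cells exposed to compound for six hours; intended direction is loss of nuclei count meaning fewer cells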). In short, it runs like this:
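MCF-7 cells were exposed for 6 h to an eight-point dilution series; Hoechst-labeled nuclei were counted by high content imaging. Curves were fitted bidirectionally against DMSO as negative control and baseline, with signal loss indicating reduced cell count.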

The target of test [12] is Nucleoli Translocation, AR (gene 367) (UniProt P10275). Description: UPITT_HCI_U2OS_AR_TIF2_Nucleoli_Antagonist: University of Pittsburgh U2OS Androgen Receptor-Transcriptional Intermediary Factor 2 (AR-TIF2) Antagonism High Content Imaging Assay for Nucleoli Translocation (AID 2283997; active means hit-call score of the fitted dose curve at least 0.9, where 1 is the maximum). In short, it runs like this:
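Measured quantity was AR-RFP fluorescence localized to nucleoli in engineered U2OS cells also bearing TIF2-GFP, acquired on automated high-content imagers. Primary testing used 20 uM compound; actives were confirmed in triplicate wells.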

Structures are written as SMILES. Records with an inconclusive call do not appear. Calls of active or inactive are those of the source. How the source made its calls, unless noted: active means hit-call score of the fitted dose curve at least 0.9, where 1 is the maximum; inactive means score below 0.9.

Sequence of Ratio of Nucleoli Translocation and Cytoplasm, AR (gene 367) (P10275 whole entry, looked up): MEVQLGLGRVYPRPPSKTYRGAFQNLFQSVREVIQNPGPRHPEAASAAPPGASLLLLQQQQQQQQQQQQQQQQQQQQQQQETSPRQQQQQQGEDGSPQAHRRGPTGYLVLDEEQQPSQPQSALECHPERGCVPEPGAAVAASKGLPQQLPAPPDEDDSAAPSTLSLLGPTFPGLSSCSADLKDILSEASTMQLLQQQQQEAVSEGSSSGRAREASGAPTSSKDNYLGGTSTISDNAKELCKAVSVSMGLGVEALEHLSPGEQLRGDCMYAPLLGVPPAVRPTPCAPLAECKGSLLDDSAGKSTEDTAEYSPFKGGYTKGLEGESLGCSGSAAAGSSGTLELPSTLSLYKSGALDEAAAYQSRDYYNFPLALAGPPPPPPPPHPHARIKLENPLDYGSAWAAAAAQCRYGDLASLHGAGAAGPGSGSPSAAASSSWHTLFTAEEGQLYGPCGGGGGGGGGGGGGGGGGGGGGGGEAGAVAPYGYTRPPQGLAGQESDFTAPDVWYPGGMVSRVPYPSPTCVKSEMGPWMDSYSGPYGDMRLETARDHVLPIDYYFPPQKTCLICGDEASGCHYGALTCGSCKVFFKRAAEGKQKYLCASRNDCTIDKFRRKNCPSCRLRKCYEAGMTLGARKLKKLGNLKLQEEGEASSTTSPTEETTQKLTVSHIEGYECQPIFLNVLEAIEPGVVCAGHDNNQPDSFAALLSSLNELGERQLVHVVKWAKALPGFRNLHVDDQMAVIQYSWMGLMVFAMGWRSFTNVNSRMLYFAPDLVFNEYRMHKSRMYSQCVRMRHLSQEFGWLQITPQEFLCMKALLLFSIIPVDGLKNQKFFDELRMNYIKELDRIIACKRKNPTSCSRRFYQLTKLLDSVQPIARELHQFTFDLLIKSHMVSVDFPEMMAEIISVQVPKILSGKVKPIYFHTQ
Sequence of Nucleoli Translocation, AR (gene 367) (P10275 whole entry, looked up): as above

For the compound `C=CCc1cc(S(=O)(=O)c2ccc(O)c(CC=C)c2)ccc1O`, the AC50 in test [1] is 84000 nM (active). The outcome in [2], in test [3], in [4], in test [5], in [6] and in test [7] was inactive. For the same compound, the result in [8], in test [9] and in test [10] was inactive.

For `Cn1c(=O)c2[nH]cnc2n(C)c1=O`, the compound was called inactive in test [6], in [7], in test [8], in test [9] and in test [10].

As to `COCc1nnc(-c2ccc[n+]([O-])c2)n1-c1c(Cl)c(Cl)cc2[nH]c(=O)c(=O)[nH]c12`, the outcome in test [3], in [6], in [7], in [8], in test [9] and in [10] was inactive.

As to `O=C(O)CO`, the result in test [8] and in test [9] was inactive.

As for `Cc1ncc([C@@H](CCCCCCc2ccc3c(n2)NCCC3)CC(=O)O)cn1`, the outcome in test [6], in test [7] and in test [10] was inactive. Further, the AC50 in [8] was 62.6 nM (active); in [9], 1600 nM (active); in test [11], 321 nM (active).

Regarding `OCCOCCOCCO`, the result in [12], in test [1], in test [3], in test [8] and in [9] was inactive.

As to `CCCc1ccccc1`, the compound was classed as inactive in test [6], in [7] and in test [10].

For the compound `CCCCCCOC(=O)CC(CC(=O)OCCCCCC)(OC(=O)CCC)C(=O)OCCCCCC`, the outcome in test [12], in test [1], in test [3], in test [8], in [9] and in test [11] was inactive.

Turning to `CCCCC(CC)C(=O)OCCOCCOCCOC(=O)C(CC)CCCC` (stereo unspecified), the compound was classed as inactive in test [12], in [1], in [2], in [3], in test [6] and in test [7]. Also, the result in test [8], in [9], in test [11] and in test [10] was inactive.

In the case of `NC(=O)NN=Cc1ccc([N+](=O)[O-])o1`, in test [4], the AC50 was 50000 nM (active). For the same compound, the outcome in [5], in test [8] and in test [9] was inactive.

With `O=C(O)[C@H](O)[C@@H](O)C(=O)O`, the outcome in test [8] and in [9] was inactive.

`c1ccc2c(c1)-c1cccc3c1c-2cc1ccccc13`: the result in test [8], in test [9] and in test [11] was inactive.

For the compound `CCCCCCCCN(C)C`, the result in test [8], in test [9] and in test [11] was inactive.

Turning to `CC(C)CC(C)O` (stereo unspecified), the result in test [8] and in test [9] was inactive.

Regarding `Cc1ccc(S(=O)(=O)NC(=O)NN2CCCCCC2)cc1`, the outcome in [8] and in test [9] was inactive.

On to `OCCNCCO`, for which the outcome in test [8], in [9] and in [11] was inactive.

Turning to `CCCOc1ccc(S(=O)(=O)N2CCN(CC)CC2)cc1-c1nc2c(CC)n(Cc3ccccn3)nc2c(=O)[nH]1`, the result in test [8] and in [9] was inactive.

In the case of `O=C(N[C@H](CO)[C@H](O)c1ccc([N+](=O)[O-])cc1)C(Cl)Cl`, the outcome in [8], in test [9] and in [11] was inactive.

Consider `O=c1[nH]cnc2c1ncn2[C@H]1CC[C@@H](CO)O1`, for which the outcome in test [8] and in test [9] was inactive.

Regarding `c1ccc2ncccc2c1`, the result in test [8] and in [9] was inactive.

For `O=C(O)c1cccc(C(=O)O)c1`, the result in test [8] and in [9] was inactive.

Take `NNC(=O)c1ccncc1`: the result in [8] and in test [9] was inactive.

On to `S=P(N1CC1)(N1CC1)N1CC1`, for which the result in test [8] and in test [9] was inactive.

For the compound `NC(=O)N(O)[C@@H]1COc2cc(OCc3ccccc3)ccc21`, the outcome in test [8], in test [9] and in test [11] was inactive.

`CNC(C)=O`: the result in [8] and in test [9] was inactive.

In the case of `C=CN1CCCC1=O`, the result in test [8], in [9] and in test [11] was inactive.

For `COS(C)(=O)=O`, the result in [8], in test [9] and in test [11] was inactive.

As to `OC[C@H]1O[C@@H]2O[C@H]3[C@H](O)[C@@H](O)[C@@H](O[C@H]4[C@H](O)[C@@H](O)[C@@H](O[C@H]5[C@H](O)[C@@H](O)[C@@H](O[C@H]6[C@H](O)[C@@H](O)[C@@H](O[C@H]7[C@H](O)[C@@H](O)[C@@H](O[C@H]1[C@H](O)[C@H]2O)O[C@@H]7CO)O[C@@H]6CO)O[C@@H]5CO)O[C@@H]4CO)O[C@@H]3CO`, the result in test [8], in test [9] and in test [11] was inactive.

In the case of `NC(=O)N1c2ccccc2C=Cc2ccccc21`, the outcome in test [8], in test [9] and in [11] was inactive.

In the case of `CCCCN1C(=O)[C@@H]([C@H](O)C2CCCCC2)NC(=O)C12CCN(Cc1ccc(Oc3ccc(C(=O)O)cc3)cc1)CC2`, the outcome in test [8], in test [9] and in test [11] was inactive.

Consider `C[C@@H](Oc1ccc(CNC(=O)c2cccnc2Oc2ccc3c(c2)OCO3)c(F)c1)C(=O)O`, for which the outcome in [8], in test [9] and in [11] was inactive.

For `NC(N)=O`, the result in test [8], in test [9] and in test [11] was inactive.

For `O=C(O)c1ccc2c(c1)nc(C(=O)NC1CCN(C3CC3)CC1)n2Cc1cc(-c2ccc(Cl)s2)on1`, the result in test [8], in test [9] and in [11] was inactive.

With `C[C@]12C=CC(=O)C=C1CC[C@H]1[C@@H]3C[C@@H](O)[C@](O)(C(=O)CO)[C@@]3(C)C[C@H](O)[C@@]12F`, the result in test [8], in test [9] and in [11] was inactive.

With `CCCCCCCCCCCCCCO`, the result in [8] and in test [9] was inactive.

`CCn1nc(C)c2c1C(=O)NCC(c1ccc(O)cc1)=N2`: the result in test [8], in [9] and in [11] was inactive.

Turning to `Cn1cc[nH]c1=S`, the result in test [8], in test [9] and in test [11] was inactive.

`CC(=O)c1ccccc1`: the outcome in [8], in [9] and in [11] was inactive.

With `CC(C)CCCCCCOC(=O)C1CCCCC1C(=O)OCCCCCCC(C)C` (stereo unspecified), the result in test [8] and in test [9] was inactive.

As for `CCCCCOC(C)=O`, the result in [8] and in test [9] was inactive.

On to `CCCC(CCC)C(=O)O`, for which the result in test [8], in test [9] and in [11] was inactive.

With `CCOC(N)=O`, the result in test [8] and in [9] was inactive.

For the compound `CC1(C)C(=O)N(Cl)C(=O)N1Cl`, the outcome in test [8], in [9] and in [11] was inactive.

For `Nc1ccn([C@@H]2O[C@H](CO)[C@@H](O)[C@@H]2O)c(=O)n1`, the result in test [8] and in [9] was inactive.

For the compound `OC(Cn1cncn1)(Cn1cncn1)c1ccc(F)cc1F`, the outcome in test [8] and in [9] was inactive.
